# Laboratory results taken from PubChem BioAssay (NCATS).
# Inconclusive results are not listed. A call without a number means that no potency is given here. Active and inactive are the calls of the source. Calls follow the shape of the full dose curve.
# Assay: Cytotoxicity counterscreen for inhibitors of SARS-CoV-2 cell entry (AID 1645845); also: nearly all actives have a fitted effect of over 50% in size
# Conditions: cell viability (SARS-CoV-2 entry assay cells); series mostly up to 57.1 µM
# In short: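 HEK293-ACE2 cells (Expi293F stably expressing human ACE2) seeded overnight, then compound for 1 h plus 48 h at 37C. Viability as ATP content by luminescence; normalized to wells with cells and media-only wells.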
# Potency is read from the fitted curve at half-maximal effect.
row,Structure (SMILES),Potency
1,C[C@@H](N)C1CCC(C(=O)Nc2ccncc2)CC1 (stereo not given in full),inactive
2,CC(C)(N)C(=O)N[C@H](COCc1ccccc1)C(=O)N1CCC2(CC1)CN(S(C)(=O)=O)c1ccccc12,inactive
3,CC(C)C(=O)Nc1ncc(-c2cc(C(F)F)nn2-c2c(Cl)cccc2Cl)s1,inactive
4,CCCCc1ccc(NS(=O)(=O)c2ccc(C)c(C(=O)N3CCN(c4cccc(C)c4C)CC3)c2)cc1,inactive
5,CC(C)(O)C(=O)Nc1ccc([N+](=O)[O-])c(C(F)(F)F)c1,inactive
6,COc1cc2nc(-c3ccc(N4CCN(C)CC4)cc3)nc(NCCN3CCOCC3)c2cc1OC,inactive
7,CCCCCCCCCCC(CO)CCCCCCCC (stereo not given),inactive
8,CCOc1ccn(-c2ccc(F)cc2)c(=O)c1C(=O)Nc1ccc(Oc2ccnc(N)c2Cl)c(F)c1,inactive
9,NC(=O)c1ccc(I)c([N+](=O)[O-])c1,inactive
10,CC(C)(C(=O)NCC(F)(F)C(F)(F)F)C(=O)N[C@@H]1C(=O)Nc2ccccc2-c2ccccc21,inactive
11,OCCn1cc(-c2cnc3nnn(Cc4ccc5ncccc5c4)c3n2)cn1,inactive
12,Cc1cc2c(F)c(Oc3ncnn4cc(OC[C@@H](C)O)c(C)c34)ccc2[nH]1,inactive
13,Cn1cc(-c2[nH]c3cc(NC(=O)[C@H](N)C4CCCCC4)cc4c3c2C=NNC4=O)cn1,15.8 µM (active)
14,C[C@@H]1CCN(C(=O)CC#N)C[C@@H]1N(C)c1ncnc2[nH]ccc12,inactive
15,Cc1cc([C@@H](C)Nc2ccccc2C(=O)O)c2nc(N3CCOCC3)cc(=O)n2c1,inactive
16,COc1cc(Nc2ncc(F)c(Nc3ccc4c(n3)NC(=O)C(C)(C)O4)n2)cc(OC)c1OC,inactive
17,NC(=O)c1ccc(-c2nc(-c3ccc4c(c3)OCCO4)c(-c3ccccn3)[nH]2)cc1,inactive
18,O=C(NCCS(=O)(=O)c1ccc(C(F)(F)F)cn1)c1ccc(Cl)cc1,inactive
19,Cc1cnc(-c2cnc(NCCNc3ccc(C#N)cn3)nc2-c2ccc(Cl)cc2Cl)[nH]1,inactive
20,COc1cccc2c1CCCC2CCCN1CCN(C2CCCCC2)CC1 (stereo not given),inactive
21,Cc1ccccc1N=Nc1ccc(N=Nc2c(O)ccc3ccccc23)c(C)c1,inactive
22,S=c1[nH]c2ccccc2s1,inactive
23,CCCCC(CC)COC(=O)/C=C/c1ccc(OC)cc1 (stereo not given),inactive
24,O=C(Nc1cccc(C2=NCCN2)c1)Nc1cccc(C2=NCCN2)c1,inactive
25,O=C(Nc1ccccc1-c1cn2c(CN3CCNCC3)csc2n1)c1cnc2ccccc2n1,7.08 µM (active)
26,CCCn1c(=O)c2[nH]c(C34CC5CC3C[C@@H](C5)C4)nc2n(CCC)c1=O,inactive
27,CC(C)Oc1cc(Nc2nc(N[C@@H](C)c3ccc(F)cn3)ncc2Cl)[nH]n1,inactive
28,Cn1c(Nc2ccc(C(F)(F)F)cc2)nc2cc(Oc3ccnc(-c4ncc(C(F)(F)F)[nH]4)c3)ccc21,inactive

# Assay: Primary qHTS to identify inhibitors of SARS-CoV-2 cell entry (AID 1645846); also: nearly all actives have a fitted effect of over 45% in size
# Conditions: SARS-CoV-2 pseudovirus cell entry assay, luminescence; activity change, negative = inhibition: at 57.1 µM (top of the series) unless noted; series mostly up to 57.1 µM
# In short: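 Entry measured by luciferase signal 48 h after adding SARS-CoV-2-S pseudotyped MLV particles to HEK293-ACE2 cells preincubated 1 h with compounds. Normalisation: bald particles and spike particles.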
Structure (SMILES),Potency,"activity change, negative = inhibition [%]"
C=C1C(=CC=C2CCC[C@]3(C)[C@@H]([C@H](C)C=C[C@H](C)C(C)C)CC[C@@H]23)C[C@@H](O)C[C@@H]1O,inactive,
COc1cc2nc(-c3ccc(N4CCN(C)CC4)cc3)nc(NCCN3CCOCC3)c2cc1OC,,-14.2
CC(C)(C(=O)NCC(F)(F)C(F)(F)F)C(=O)N[C@@H]1C(=O)Nc2ccccc2-c2ccccc21,,-16.5
Cn1cc(-c2[nH]c3cc(NC(=O)[C@H](N)C4CCCCC4)cc4c3c2C=NNC4=O)cn1,8.91 µM (active),
C[C@@H]1CCN(C(=O)CC#N)C[C@@H]1N(C)c1ncnc2[nH]ccc12,,-1.42
COc1cc(Nc2ncc(F)c(Nc3ccc4c(n3)NC(=O)C(C)(C)O4)n2)cc(OC)c1OC,inactive,
Cn1c(Nc2ccc(C(F)(F)F)cc2)nc2cc(Oc3ccnc(-c4ncc(C(F)(F)F)[nH]4)c3)ccc21,,-24.1
